Assay outcomes deposited in PubChem BioAssay by National Center for Advancing Translational Sciences (NCATS).
VACV Venus inh – vaccinia inhibition (Venus reporter). Potency, µM (doses to about 36.5 µM), hits mostly inhibitors. Vaccinia virus Venus reporter expression, fluorescence. AID 720580. 330,000 compounds, 0.46% hits; calls by dose curve; tested in A549 cells; note: nearly all actives have a fitted effect of over 30% in size
LASV entry inh – blocks Lassa virus binding to or entry into cells; 300,000 compounds, 1.2% hits; Lassa virus pseudotype entry inhibition, cell reporter; Potency, µM (doses to about 37.9 µM), actives largely listed as inhibitors; calls by dose curve; tested in HEK293 cells; note: nearly all actives have a fitted effect of over 50% in size
VACV mCherry inh – inhibitors of vaccinia virus infection (mCherry reporter signal) | 310,000 compounds, 0.63% hits | Potency, µM (doses to about 36.5 µM), usual class: inhibitors | AID 720579 | Vaccinia virus mCherry reporter infection, fluorescence; calls by dose curve; tested in A549 cells; note: nearly all actives have a fitted effect of over 35% in size
Marburg entry inh – blocks Marburg virus binding to or entry into cells. Marburg virus pseudotyped entry inhibition, cell reporter. Potency, µM (doses to about 37.8 µM), most hits filed as inhibitors. 300,000 compounds, 1.8% hits. AID 540276; calls by dose curve; tested in HEK293 cells
Sm TGR block – blocks Schistosoma mansoni thioredoxin glutathione reductase; purified TGR, DTNB reduction, TNB absorbance 405 nm; Potency, µM (series often up to 114 µM), usual class: inhibitors; 360,000 compounds, 3% hits; active = well fitted inhibition curve with a large enough effect; inconclusive = small, poorly fitted or top-dose-only effect; inactive = no such curve, though single readings can be large or run the other way; note: nearly all actives have a fitted effect of over 60% in size
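Kinetic colorimetric format: TGR-catalysed, NADPH-driven DTNB reduction monitored via TNB absorbance. Enzyme dispensed at 20 nM; compound exposure 15 min at room temperature before reaction start.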
FMDV antiviral – foot and mouth disease virus antiviral activity. FMDV antiviral cell-based qHTS. Potency, µM (doses to about 57.9 µM), most hits filed as inhibitors. 410,000 compounds, 1.2% hits; calls by dose curve; tested in HEK293T cells; note: read-out not given here; nearly all actives have a fitted effect of over 45% in size
A number is an active result; . = inactive; ? = inconclusive; / = not tested or not shown; ! = a repeat was not active; [ ] = dose if it differs, or a comment. The list is not random: actives were taken first. Their share in the collection is about 5.4%.

SMILES	VACV Venus inh	LASV entry inh	VACV mCherry inh	Marburg entry inh	Sm TGR block	FMDV antiviral
CCOC(=O)c1cc(-c2ccccc2)n(CCC(=O)Nc2cc(C)cc(C)c2)c1C	.	.	.	/	.	.
CC(=O)c1c(C)[nH]c(C(=O)N2CCN(c3ccc(F)cc3)CC2)c1C	/	.	/	.	.	.
Cc1cc(C)c2c(CC(=O)N(Cc3ccccc3)C3CCS(=O)(=O)C3)coc2c1 (stereo not drawn)	.	.	.	.	.	.
COc1ccccc1CNc1ccc(N2CCCCC2)cc1	.	?	.	5.2µM	10µM	/
CC(C)(C)N1C(=O)[C@@H]2[C@H]3[C@H](O)[C@H](O)CC(=NOCc4ccccc4)[C@H]3CC[C@H]2C1=O	/	/	/	.	/	/
CC1=C(C(=O)OCC2CCCO2)C(c2ccc(C)o2)C2=C(CC(c3ccc(N(C)C)cc3)CC2=O)N1 (stereo not drawn)	/	/	/	.	.	/
COC(=O)c1c(NC(=O)CSc2ncnc3c2cnn3-c2ccccc2Cl)sc2c1CCCC2	/	5.8µM	/	?	.	.
COC(=O)Nc1ccc(OCc2ccccc2)cc1	.	?	.	?	.	.
O=C(/C=C/c1ccccc1)c1c(O)n(CCc2ccccc2)c(=O)[nH]c1=O	.	.	.	?	.	12.6µM
CN=c1nc(-c2ccccc2)n(-c2ccccc2)s1	.	23.1µM	.	14.1µM!	1.12µM	.
COC(=O)c1ccc(-c2noc(CN(C)CCC3CCCCO3)n2)cc1 (stereo not drawn)	.	.	.	.	0.1µM	.
CCOc1ccccc1C(=O)N[C@H](C(=O)OCc1cc([N+](=O)[O-])cc2c1OCOC2)C(C)C	?	?	?	11µM	.	.
Cn1nc(-c2cccnc2)nc2c(=O)n(C)c(=O)nc1-2	2.5µM	/	3.2µM	/	/	/
CCN(CC)S(=O)(=O)c1cc(NC(=O)c2ccccc2OCc2c(C)noc2C)ccc1C	.	11.2µM	.	?	/	.
CCCCNS(=O)(=O)c1cc(-c2nn(C)c(=O)c3ccccc23)ccc1C	.	?	.	?	.	.
CN(CCOc1ccc(Cl)cc1)C(=O)c1cccc(S(=O)(=O)N2CCN(c3ccc(F)cc3)CC2)c1	?	?	?	7.08µM	/	?
O=C(c1ccc2c(Cl)c3c(nc2c1)CCCC3)N1CCC(N2CCCCC2)CC1	?	?	.	4.61µM	.	.
Cc1cccc(Oc2ccc(N)cc2)c1	/	.	/	.	.	.
Cn1c(=O)c2c(nc(N/N=C/c3ccc(OC(=O)c4ccco4)cc3)n2Cc2ccccc2)n(C)c1=O	.	10µM	.	?	.	13µM
Cc1ccc(Cl)cc1NC(=O)c1ccc(NC(=O)N2CCSc3ncccc32)cc1	.	.	.	/	.	?
Cc1cccc(C(=O)Nc2c(C(=O)N3CCN(c4ccc(F)cc4)CC3)oc3ccccc23)c1	.	.	.	/	.	.
O=c1cc(CO)oc(C(Nc2ccccn2)c2ccccc2F)c1O (stereo not drawn)	.	/	.	/	/	.
COc1ccc(C)cc1/C=C/C(=O)N1CCN(S(=O)(=O)c2cccs2)CC1	.	/	.	/	/	?
CS(=O)(=O)N1N=C(c2ccco2)CC1c1ccco1 (stereo not drawn)	/	/	/	/	20µM	.
CCOC(=O)c1ccc(NC(=O)CN2c3ccccc3S(=O)(=O)c3ccccc32)cc1	.	?	.	/	.	.
SMILES	VACV Venus inh	LASV entry inh	VACV mCherry inh	Marburg entry inh	Sm TGR block	FMDV antiviral
Cc1csc(CN(C)C(=O)c2sc3ncnc(NCC4CCCO4)c3c2C)n1 (stereo not drawn)	.	/	.	/	/	.
Cc1ccc(C(=O)Nc2nc3ccccc3[nH]2)cc1	?	?	.	1.4µM	.	11µM
Cc1ccc(/C=C/C(=O)N2CC(C)CC(C)C2)o1 (stereo not drawn)	.	.	/	.	2.8µM	.
COc1ccc(-n2nnnc2C(CCc2ccccc2)N2CCC(n3c(=O)[nH]c4ccccc43)CC2)cc1 (stereo not drawn)	?	/	?	/	/	28.2µM
COC(=O)CN(Cc1ccco1)S(=O)(=O)c1ccccc1	.	.	.	?	22.4µM	/
COc1cc(NC(=O)c2cc(-c3cccc(OC)c3)n[nH]2)cc(OC)c1	.	.	.	/	.	.
COc1ccc(Nc2nc(N3CCN(C)CC3)nc3ccccc23)c(OC)c1	?	/	.	/	/	.
COc1ccccc1C(=O)N1CCN(c2nc3cc(C)c(C)cc3cc2C#N)CC1	.	10µM	.	8.91µM	.	?
O=C1NC(=S)NC(=O)C1=Cc1cccn1-c1ccc(O)cc1	/	/	/	/	?	20µM
Cc1cc(CNC(=O)CCN2Cc3cc(Cl)ccc3OC(C)C2)nn1C (stereo not drawn)	.	/	.	/	/	.
CCC1C/C(=C/c2ccco2)C(=O)/C(=C/c2ccco2)C1 (stereo not drawn)	/	.	/	.	20µM	/
Cc1ccc2c(c1)c1c3n2CCN(C(=O)c2ccc(C(F)(F)F)cc2)C3CCC1 (stereo not drawn)	.	.	.	.	.	.
O=C(Nc1ccc2c(c1)OCCO2)c1ccc(Br)cc1	.	?	.	3.98µM	.	.
CCc1cc2c(SCC(=O)NC3CCS(=O)(=O)C3)ncnc2s1 (stereo not drawn)	.	.	.	?	.	.
CC(C)Nc1nc2c(-c3cccc(Br)c3)nnn2c2ccccc12	.	.	.	?	.	.
O=c1[nH]c(=O)n(-c2ccc(F)cc2)c2c1C(C(F)(F)F)(C(F)(F)F)N=C(c1ccc(F)cc1)N2	?	?	?	?	.	10µM
COc1ccc(C(=O)Nc2ccccc2C(=O)N/N=C/c2ccncc2)cc1OC	.	?	.	?	.	14.1µM
O=C(N/N=C/c1ccco1)c1cc(-c2ccc3ccccc3c2)n[nH]1	?	?	.	12.6µM	.	.
CC(=O)c1cc(-c2ccc(F)cc2)n(CC(=O)NC2CCCCCC2)c1C	.	.	.	/	.	.
Cc1cc(C)cc(N2C(=O)NC(=O)/C(=C\c3cccn3-c3ccccc3)C2=O)c1	14.1µM	?	?	?	.	35.5µM
COc1cccc(CNC(=O)c2cc(C)nc3c2c(C)nn3-c2cccc(F)c2)c1	.	.	.	/	.	.
S=C(NCCc1ccccc1)NCCc1ccccc1	.	.	.	?	.	.
Cc1ccc2c(CC(=O)N(Cc3ccc(N(C)C)cc3)Cc3ccco3)coc2c1C	.	?	.	.	.	?
Cc1ccc(Cn2ncc3c(N4CCN(CC#N)CC4)ncnc32)cc1	.	.	.	?	.	32µM
Cc1cc(N2CCCC2)ccc1NC(=O)COc1ccccc1	.	.	.	.	17.8µM	.
CN(C)c1ccc(/C=N/n2ncc3ccccc32)cc1	.	13µM	.	10µM	.	/
C#CCOCCOCCOCCNc1nc(N2CCN(C(=O)CCCCCCCCCCNC(=O)[C@H](CCCCN)n3cc(C)nn3)CC2)nc(N2CCN(C(=O)CCCCCCCCCCNC(=O)[C@H](CCCN=C(N)N)n3cc(C[C@@H](C)CC)nn3)CC2)n1	10µM	/	?	/	.	?
O=C(CSc1ccc(Cl)cc1)Nc1cccc(-c2nc3ncccc3o2)c1	.	?	.	?	.	14µM
